15 compounds from PubChem BioAssay (NCI) can be followed below.

Test systems include SR leukemia; OVCAR-8 ovarian; OVCAR-5 ovarian; OVCAR-4 ovarian; SK-OV-3 ovarian; IGROV1 ovarian; OVCAR-3 ovarian; HS 578T breast; RPMI-8226 leukemia; NCI/ADR-RES ovarian.
Common to all, as to test: NCI-60 one-dose screen, 48 h (100 = growth as untreated, 0 = no growth, -100 = all killed)
What all share (conditions): 10 µM unless noted

This is part of a sample that, as a whole, favours compounds with a hit. Of some 83,000 tested, about 20% had one in any assay.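 Interpretation: 100, growth as untreated; towards 0, rising growth inhibition; 0, no net growth; 0 to -100, cell death. Compounds scoring below 10 were considered active.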 A number with no mark means an inactive call. Active and inactive are the calls of the source.

In the case of `CCOc1ccc(C(CN2CCOCC2)C(C)=O)cc1OC` (stereo not given), the growth is 65.2% in the assay on SR leukemia; 96.3% with OVCAR-8 ovarian; 99.1% with OVCAR-5 ovarian; 98.2% with OVCAR-4 ovarian; 99.4% in the assay with SK-OV-3 ovarian; 113% with IGROV1 ovarian. For the same compound, the figures for the growth in the assay on OVCAR-3 ovarian and with HS 578T breast were 88.3% and 97.7%, respectively.

In the case of `COC1=CC(=O)c2c(O)c3c(c(O)c2C1=O)CC(C)(O)OC3` (stereo not given), the growth is 14.3% in the assay with SR leukemia; 34.7% in the assay on RPMI-8226 leukemia; 35.4% with OVCAR-5 ovarian; -12.8% (active) with OVCAR-4 ovarian; 86.9% in the assay with SK-OV-3 ovarian; -0.531% (active) in the assay on OVCAR-3 ovarian. The growth is 67.2% with HS 578T breast and -4.8% (active) with NCI/ADR-RES ovarian.

Take `C[C@@]1(CO)[C@H](O)CC[C@@]2(C)[C@H]1CC[C@H]1C[C@@H]3C[C@@]12CC[C@@]3(O)COC(=O)CN`: the growth in the assay on SR leukemia is 18.9%; with RPMI-8226 leukemia it was 43%; in the assay with OVCAR-5 ovarian, 24.7%; in the assay with OVCAR-4 ovarian it was 87.9%; in the assay with SK-OV-3 ovarian, 74.8%; in the assay with IGROV1 ovarian, 33.5%. Also, the values for the growth with OVCAR-3 ovarian and in the assay on NCI/ADR-RES ovarian were 70.9% and 11.1%, respectively.

With `O=C1C=CC(=O)N1c1cccc2c1CCCC2`, the growth in the assay on SR leukemia is 87.6%; in the assay with RPMI-8226 leukemia, 100%; with OVCAR-8 ovarian, 110%; with OVCAR-4 ovarian, 102%; in the assay with SK-OV-3 ovarian, 99.5%; with IGROV1 ovarian it was 97.5%. In addition, the growth in the assay on OVCAR-3 ovarian is 106%; in the assay with HS 578T breast it was 114%; in the assay with NCI/ADR-RES ovarian, 112%.

As for `NC(=Nc1nc(-c2ccccn2)cc2ccccc12)c1ccccn1`, the growth with SR leukemia was 6.67% (active); in the assay with RPMI-8226 leukemia, -11.3% (active); in the assay on OVCAR-5 ovarian it was -15.7% (active); in the assay on OVCAR-4 ovarian, 27.1%; with SK-OV-3 ovarian it was 19.7%; in the assay with IGROV1 ovarian, -9.19% (active). Also, the growth is 29.3% with OVCAR-3 ovarian and -31.2% (active) with NCI/ADR-RES ovarian.

Regarding `O=C1C=CC(=O)c2c(O)c(CO)c(CO)c(O)c21`, the growth in the assay with SR leukemia was 83.3%; in the assay with RPMI-8226 leukemia it was 18.2%; with OVCAR-5 ovarian it was 84.8%; in the assay on OVCAR-4 ovarian, 64.9%; in the assay on SK-OV-3 ovarian, 109%; with IGROV1 ovarian it was 52.7%. For the same compound, the figures for the growth in the assay with OVCAR-3 ovarian, in the assay with HS 578T breast and in the assay on NCI/ADR-RES ovarian were 98.3%, 113% and 97.2%, respectively.

For `O=C(CCl)N1c2ccccc2Sc2c1ccc1ccccc21`, the growth with SR leukemia was 12.9%; in the assay on RPMI-8226 leukemia it was 36.1%; with OVCAR-8 ovarian, 64.2%; in the assay on SK-OV-3 ovarian, 106%; in the assay on IGROV1 ovarian, 34.4%; in the assay with OVCAR-3 ovarian it was 74.3%. Also, the growth is 82.1% with HS 578T breast and 75.3% with NCI/ADR-RES ovarian.

With `[Cl-].[Rh+3].c1ccc(-c2ccnc3c2ccc2c(-c4ccccc4)ccnc23)cc1.c1ccc(-c2ccnc3c2ccc2c(-c4ccccc4)ccnc23)cc1.c1ccc(-c2ccnc3c2ccc2c(-c4ccccc4)ccnc23)cc1`, the growth was 89.4% in the assay on SR leukemia; 91.1% with RPMI-8226 leukemia; -2.79% (active) with OVCAR-5 ovarian; 84.8% with OVCAR-4 ovarian; 77.9% with SK-OV-3 ovarian; 66.5% in the assay with IGROV1 ovarian. In addition, the results for the growth with OVCAR-3 ovarian and in the assay with NCI/ADR-RES ovarian were 69.8% and 95.7%, respectively.

For the compound `Cc1ccc(/C=C2\CNC/C(=C\c3ccc(C)cc3)C2=O)cc1`, the growth in the assay on SR leukemia is -2.99% (active); in the assay with RPMI-8226 leukemia, -30.6% (active); with OVCAR-5 ovarian it was -28.4% (active); in the assay on OVCAR-4 ovarian, 9.79% (active); in the assay on SK-OV-3 ovarian it was 30.5%; in the assay with IGROV1 ovarian it was -71.2% (active). In the assay with OVCAR-3 ovarian, the growth is -58.5% (active).

As for `CN(C)c1ccc(C(=C2C=CC(=[N+](C)C)C=C2)c2ccc(N(C)C)cc2)cc1`, the growth was -14.3% (active) with SR leukemia; -44.8% (active) in the assay with OVCAR-8 ovarian; -34.4% (active) with OVCAR-5 ovarian; -18.5% (active) in the assay with OVCAR-4 ovarian; -90.9% (active) in the assay with SK-OV-3 ovarian; -37.2% (active) with IGROV1 ovarian. For the same compound, the growth in the assay with OVCAR-3 ovarian was -91.1% (active); with HS 578T breast, 1.62% (active).

As to `Cc1ccccc1N=C(N)Nc1ccccc1C` (tested in a mixture with another compound), the growth in the assay with SR leukemia was 49.6%; in the assay on OVCAR-8 ovarian, 73.7%; with OVCAR-5 ovarian, 91.6%; with OVCAR-4 ovarian, 82.2%; in the assay on SK-OV-3 ovarian, 98.5%; with IGROV1 ovarian it was 62.6%. For the same compound, the values for the growth in the assay on OVCAR-3 ovarian and in the assay on HS 578T breast were 78.8% and 111%, respectively.

As for `CC(C)=CCCC(C)C1=C(O)C(=O)C(C)=CC1=O` (stereo not given), the growth with SR leukemia is -12.4% (active); in the assay with RPMI-8226 leukemia, -34.2% (active); in the assay on OVCAR-5 ovarian, 97.4%; with SK-OV-3 ovarian, 97.8%; in the assay with IGROV1 ovarian it was -75.7% (active); with OVCAR-3 ovarian it was -12.5% (active). Moreover, the growth in the assay on HS 578T breast is 94.4%.

As to `Fc1ccc(NCCS)cc1`, the growth with SR leukemia was 88.9%; in the assay with RPMI-8226 leukemia, 91%; in the assay with OVCAR-8 ovarian, 103%; with OVCAR-4 ovarian, 102%; with IGROV1 ovarian, 104%; with OVCAR-3 ovarian, 107%. For the same compound, the growth in the assay with HS 578T breast was 115%; in the assay on NCI/ADR-RES ovarian, 109%.

As to `CSc1nc(C)c(C(=O)CCN2CCN(c3ccccn3)CC2)s1`, the growth was 94.3% in the assay with SR leukemia; 98.4% in the assay on OVCAR-8 ovarian; 104% in the assay with OVCAR-5 ovarian; 97.5% with OVCAR-4 ovarian; 102% in the assay on SK-OV-3 ovarian; 119% in the assay on IGROV1 ovarian. The growth in the assay on OVCAR-3 ovarian is 104%; in the assay on HS 578T breast it was 102%.

Regarding `O=C1/C(=C\c2ccc([N+](=O)[O-])cc2)CS(=O)(=O)C/C1=C/c1ccc([N+](=O)[O-])cc1`, the growth is 0.134% (active) in the assay on SR leukemia; -19.4% (active) in the assay on RPMI-8226 leukemia; -99% (active) in the assay on OVCAR-5 ovarian; -90.2% (active) with OVCAR-4 ovarian; -43.3% (active) in the assay on SK-OV-3 ovarian; -82.4% (active) in the assay with IGROV1 ovarian. For the same compound, the values for the growth in the assay with OVCAR-3 ovarian and with NCI/ADR-RES ovarian were -90.1% (active) and -80.4% (active), respectively.
